Test results from PubChem BioAssay AID1159580 (chemical genetic matrix, 2015).
“And” between values parts separate entries of the source, which are not always exact repeats. Equal entries are not always repeated. Screen size: about 5,500 compounds; about 2,000 (36%) were called active. Another 18% or so got no clear call; they are omitted. Rule as the data show it: active = normalized growth mostly below about 0.91 (no sharp cut-off); inconclusive = no clear call, values can overlap the other calls; inactive = mostly above about 0.92. Some of the results follow.

Experiment: chemical genetic growth profiling, strain panel (AID 1159580);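 also: tested at 20 µM; growth read once vehicle control cultures reached saturation at 30 °C; 1 = growth at the plate median or of vehicle wells; lower values mean less growth of the strain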
Settings: S. cerevisiae deletion strains, growth OD

Measured: normalized growth

N#Cc1c(Cl)c(Cl)c(Cl)c(C#N)c1Cl
inactive: locus YAL013W, strain DEP1, stronger effect = lower value 1 | locus YBR021W, strain FUR4, stronger effect = lower value 0.953 | locus YBR229C, strain ROT2, stronger effect = lower value 0.991 | locus YCL029C, strain bik1, stronger effect = lower value 0.976 | locus YDL035C, strain GPR1, stronger effect = lower value 1 | locus YDL074C, strain BRE1, stronger effect = lower value 1.01 | locus YDL101C, strain DUN1, stronger effect = lower value 1 | locus YDL134C, strain PPH21, stronger effect = lower value 0.992 | locus YDL185W, strain tfp1, stronger effect = lower value 0.951 | locus YDL192W, strain arf1, stronger effect = lower value 0.984 | locus YDR101C, strain arx1, stronger effect = lower value 0.986 | locus YDR150W, strain NUM1, stronger effect = lower value 1.01 | locus YDR162C, strain NBP2, stronger effect = lower value 1.01 | locus YDR318W, strain mcm21, stronger effect = lower value 0.975 | locus YDR388W, stronger effect = lower value 0.97 | locus YDR502C, strain sam2, stronger effect = lower value 0.996 | locus YEL061C, strain CIN8, stronger effect = lower value 1 | locus YER110C, stronger effect = lower value 0.976 | locus YER155C, strain BEM2, stronger effect = lower value 0.993 | locus YER167W, strain BCK2, stronger effect = lower value 0.993 | locus YGL078C, strain dbp3, stronger effect = lower value 0.983 | locus YGL086W, strain mad1, stronger effect = lower value 0.976 | locus YGL248W, strain PDE1, stronger effect = lower value 0.994 | locus YGR078C, strain PAC10, stronger effect = lower value 1.01 | locus YGR135W, strain pre9, stronger effect = lower value 0.998 | locus YGR229C, strain SMI1, stronger effect = lower value 1 | locus YGR252W, strain gcn5, stronger effect = lower value 0.932 | locus YHR079C, strain IRE1 (second series), stronger effect = lower value 0.98 | locus YHR094C, strain hxt1, stronger effect = lower value 0.979 | locus YHR129C, strain ARP1, stronger effect = lower value 1 | locus YHR200W, strain rpn10, stronger effect = lower value 0.973 | locus YIL066C, strain RNR3, stronger effect = lower value 0.989 | locus YIL073C, strain SPO22, stronger effect = lower value 0.969 | locus YIL125W, strain kgd1, stronger effect = lower value 0.98 | locus YIR030C, strain dcg1, stronger effect = lower value 0.976 | locus YJL134W, strain LCB3, stronger effect = lower value 0.998 | locus YJL168C, strain set2, stronger effect = lower value 0.985 | locus YJL187C, strain SWE1 (second series), stronger effect = lower value 0.994 | locus YJR043C, strain POL32, stronger effect = lower value 0.994
0.992 (inactive) and 0.126 (active): locus YHR030C, strain SLT2, stronger effect = lower value
1 (inactive) and 0.151 (active): locus YJL095W, strain BCK1, stronger effect = lower value
active: locus YAL021C, strain ccr4, stronger effect = lower value 0.0842 | locus YAL026C, strain drs2, stronger effect = lower value 0.0831 | locus YAL030W, strain snc1, stronger effect = lower value 0.0677 | locus YBL061C, strain skt5, stronger effect = lower value 0.0748 | locus YBR009C, strain hhf1, stronger effect = lower value 0.0742 | locus YBR023C, strain chs3, stronger effect = lower value 0.0756 | locus YBR171W, strain sec66, stronger effect = lower value 0.0931 | locus YBR231C, strain swc5, stronger effect = lower value 0.077 | locus YBR279W, strain paf1, stronger effect = lower value 0.0631 | locus YCL011C, strain gbp2, stronger effect = lower value 0.0716 | locus YCL016C, strain dcc1, stronger effect = lower value 0.0812 | locus YCL061C, strain MRC1, stronger effect = lower value 0.078 | locus YCL069W, strain vba3, stronger effect = lower value 0.0768 | locus YCR088W, strain abp1, stronger effect = lower value 0.0707 | locus YDL005C, strain med2, stronger effect = lower value 0.0898 | locus YDL040C, strain nat1, stronger effect = lower value 0.0666 | locus YDR001C, strain nth1, stronger effect = lower value 0.071 | locus YDR069C, strain doa4, stronger effect = lower value 0.0807 | locus YDR137W, strain rgp1, stronger effect = lower value 0.106 | locus YDR159W, strain sac3, stronger effect = lower value 0.113 | locus YDR195W, strain ref2 0.161 | locus YDR297W, strain sur2, stronger effect = lower value 0.0715 | locus YDR334W, strain swr1, stronger effect = lower value 0.0727 | locus YDR335W, strain msn5, stronger effect = lower value 0.0699 | locus YDR392W, strain spt3, stronger effect = lower value 0.0937 | locus YEL003W, strain gim4, stronger effect = lower value 0.0699 | locus YEL037C, strain rad23, stronger effect = lower value 0.0662 | locus YEL061C, strain CIN8 (second series), stronger effect = lower value 0.0687 | locus YER015W, strain faa2, stronger effect = lower value 0.078 | locus YER016W, strain bim1, stronger effect = lower value 0.0769 | locus YER111C, strain swi4, stronger effect = lower value 0.0874 | locus YER155C, strain BEM2 (second series), stronger effect = lower value 0.108 | locus YFR010W, strain ubp6, stronger effect = lower value 0.0828 | locus YGL167C, strain pmr1, stronger effect = lower value 0.0894 | locus YGL173C, strain kem1, stronger effect = lower value 0.084 | locus YGL227W, strain vid30, stronger effect = lower value 0.0779 | locus YGL240W, strain doc1, stronger effect = lower value 0.0947 | locus YGL253W, strain hxk2, stronger effect = lower value 0.0661 | locus YHR013C, strain ard1, stronger effect = lower value 0.114 | locus YHR027C, strain rpn1, stronger effect = lower value 0.0746 | locus YHR079C, strain IRE1, stronger effect = lower value 0.142 | locus YHR142W, strain chs7, stronger effect = lower value 0.0874 | locus YJL092W, strain hpr5, stronger effect = lower value 0.0707 | locus YJL095W, strain BCK1 (second series), stronger effect = lower value 0.0749 | locus YJL115W, strain asf1, stronger effect = lower value 0.0849 | locus YJL129C, strain trk1, stronger effect = lower value 0.106 | locus YJL154C, strain vps35, stronger effect = lower value 0.07 | locus YJL164C, strain tpk1, stronger effect = lower value 0.0766 | locus YJL166W, strain qcr8, stronger effect = lower value 0.0732 | locus YJR066W, strain TOR1, stronger effect = lower value -0.00264
